Test results reported in PubChem BioAssay (EPA / NIEHS).
The source made the active and inactive calls. Rule for the calls: active = hit-call score of the fitted dose curve at least 0.9, where 1 is the maximum; inactive = score below 0.9.

Columns and labels:
[1] = ATG_CRE_CIS: Attagene CIS-FACTORIAL HepG2 Assay for human cAMP Responsive Element (CRE) binding protein 3 (AID 2282926); conditions: HepG2 CRE cis-reporter, Attagene multiplexed mRNA; actives raise or lower the signal
Method in brief: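 HepG2 cells transiently transfected with cis-element-driven multiple reporter transcription units; CRE reporter mRNA measured 24 h after dosing by RT-PCR, 6-FAM labelling, HpaI digestion and capillary electrophoresis. Bidirectional fit versus DMSO baseline.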

[2] = ATG_CMV_CIS: Attagene CIS-FACTORIAL HepG2 Assay for human CMV (Internal Marker) (AID 2282928); conditions: HepG2 CMV promoter reporter, transcription factor profiling; actives raise or lower the signal;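 note: endpoint acts as a background internal control marker rather than a target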
Method in brief: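 Cell system: HepG2, transiently transfected multiple reporter units under cis promoters. Exposure: 24 h. Detection: RT-PCR, FAM labeling, HpaI digestion, capillary electrophoresis. Analysis: bidirectional, DMSO baseline.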

[3] = ATG_DR4_LXR_CIS: Attagene CIS-FACTORIAL HepG2 Assay for human Liver X Receptor (LXR), DR4 submotif (AID 2282929); conditions: HepG2 Attagene DR4 cis-reporter, mRNA transcription; actives raise or lower the signal
Method in brief: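 Measures endogenous transcription factor activity via a DR4-driven reporter transcript in human HepG2 cells. Compounds incubated 24 h; mRNA quantified by RT-PCR and capillary electrophoresis, analysed as gain or loss of signal versus DMSO.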

[4] = biological target: Aryl hydrocarbon receptor (Homo sapiens) (UniProt P35869); experiment: ATG_Ahr_CIS: Attagene CIS-FACTORIAL HepG2 Assay for human Aryl Hydrocarbon Receptor (Ahr) (AID 2282930); conditions: HepG2 AhR cis-factorial reporter transcription; actives raise or lower the signal
Sequence of Aryl hydrocarbon receptor (Homo sapiens) (P35869 whole entry, looked up): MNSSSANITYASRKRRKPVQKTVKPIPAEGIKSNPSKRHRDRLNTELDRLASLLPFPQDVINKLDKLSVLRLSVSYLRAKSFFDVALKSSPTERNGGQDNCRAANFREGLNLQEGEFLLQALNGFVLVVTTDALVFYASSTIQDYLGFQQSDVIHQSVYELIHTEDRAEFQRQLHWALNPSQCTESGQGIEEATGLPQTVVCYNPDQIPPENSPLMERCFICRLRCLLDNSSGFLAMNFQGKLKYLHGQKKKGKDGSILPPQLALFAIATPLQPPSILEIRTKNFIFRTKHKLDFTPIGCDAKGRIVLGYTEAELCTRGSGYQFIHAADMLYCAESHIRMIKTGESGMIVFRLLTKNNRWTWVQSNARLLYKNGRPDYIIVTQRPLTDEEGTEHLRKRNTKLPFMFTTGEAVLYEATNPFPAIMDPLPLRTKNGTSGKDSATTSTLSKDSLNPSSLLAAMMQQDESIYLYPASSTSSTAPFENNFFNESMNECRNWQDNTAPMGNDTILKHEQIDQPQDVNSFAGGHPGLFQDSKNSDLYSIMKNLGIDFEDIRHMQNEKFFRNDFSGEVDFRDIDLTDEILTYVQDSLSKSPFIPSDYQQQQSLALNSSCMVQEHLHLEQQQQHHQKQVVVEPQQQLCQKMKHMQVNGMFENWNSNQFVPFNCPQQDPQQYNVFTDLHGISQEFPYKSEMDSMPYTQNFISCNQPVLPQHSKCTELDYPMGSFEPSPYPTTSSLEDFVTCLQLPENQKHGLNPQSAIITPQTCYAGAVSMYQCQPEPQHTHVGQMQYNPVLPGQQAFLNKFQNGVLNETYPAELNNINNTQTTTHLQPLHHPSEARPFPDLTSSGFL
Method in brief: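 Reporter mRNA levels, quantified by RT-PCR and fluorescent capillary electrophoresis, reflect endogenous AhR transcriptional activity in HepG2 cells carrying transfected cis-promoter reporter constructs. Readout at 24 h post-dose; gain or loss fitted against DMSO baseline.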

[5] = ATG_AP_1_CIS: Attagene CIS-FACTORIAL HepG2 Assay for human Activator Protein 1 (AP-1) (AID 2282931); conditions: HepG2 Attagene cis-factorial AP-1 reporter mRNA; actives raise or lower the signal
Method in brief: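 Bidirectional concentration-response fitting against DMSO controls. Underlying signal: reporter mRNA from cis-promoter constructs in transiently transfected HepG2, measured after 24 h by RT-PCR and capillary electrophoresis.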

[6] = ATG_AP_2_CIS: Attagene CIS-FACTORIAL HepG2 Assay for human Activator Protein 2 (AP-2) (AID 2282932); conditions: HepG2 AP-2 cis-reporter, Attagene transcription factor profiling; actives raise or lower the signal
Method in brief: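 Step one: transient transfection of HepG2 with reporter transcription units. Step two: 24 h chemical exposure. Step three: RNA extraction, RT-PCR, labelled fragment analysis by capillary electrophoresis; DMSO serves as baseline.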

[7] = ATG_BRE_CIS: Attagene CIS-FACTORIAL HepG2 Assay for human Bone Morphogenetic Protein (BMP) Response Element (BRE) (AID 2282933); conditions: HepG2 BMP response element reporter, Attagene transcription factor profiling; actives raise or lower the signal
Method in brief: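 Fluorescence-labelled reporter cDNA fragments, separated by capillary electrophoresis, gave the signal for this component of a 52-readout multiplex. HepG2 cells were transfected, exposed to chemicals for 24 h, and compared with DMSO using bidirectional fitting.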

[8] = biological target: Retinoic acid receptor alpha (Homo sapiens) (UniProt P10276); experiment: ATG_DR5_RAR_CIS: Attagene CIS-FACTORIAL HepG2 Assay for human Retinoic Acid Receptor Alpha (RARE), DR5 submotif (AID 2282934); conditions: HepG2 Attagene cis-factorial RARE DR5 reporter, mRNA; actives raise or lower the signal;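 for AC50: reporter responds to endogenous RAR alpha beta and gamma in HepG2 not RARA alone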
Sequence of Retinoic acid receptor alpha (Homo sapiens) (P10276 whole entry, looked up): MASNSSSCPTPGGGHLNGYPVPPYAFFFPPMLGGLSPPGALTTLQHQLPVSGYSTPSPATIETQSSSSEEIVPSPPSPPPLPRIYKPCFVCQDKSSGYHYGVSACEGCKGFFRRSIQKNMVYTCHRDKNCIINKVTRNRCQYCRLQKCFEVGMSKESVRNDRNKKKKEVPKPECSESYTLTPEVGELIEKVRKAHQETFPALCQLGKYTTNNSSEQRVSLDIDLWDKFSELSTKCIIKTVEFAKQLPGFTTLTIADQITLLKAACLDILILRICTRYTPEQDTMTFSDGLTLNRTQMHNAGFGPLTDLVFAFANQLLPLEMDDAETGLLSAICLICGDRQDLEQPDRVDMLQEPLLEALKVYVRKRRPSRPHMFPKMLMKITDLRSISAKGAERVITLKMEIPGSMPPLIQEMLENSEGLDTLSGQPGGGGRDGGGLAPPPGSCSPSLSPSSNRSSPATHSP
Method in brief: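 Reporter transcripts from a DR5-regulated unit, measured via RT-PCR plus capillary electrophoresis, reflect endogenous RAR activity in transiently transfected human HepG2 liver cells. Exposure lasted 24 h; gain or loss of signal scored against DMSO.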

[9] = biological target: CCAAT/enhancer-binding protein beta (Homo sapiens) (UniProt P17676); experiment: ATG_C_EBP_CIS: Attagene CIS-FACTORIAL HepG2 Assay for human CCAAT/Enhancer Binding Protein (C/EBP) beta (AID 2282927); conditions: HepG2 Attagene cis-factorial transcription factor reporter; actives raise or lower the signal
Sequence of CCAAT/enhancer-binding protein beta (Homo sapiens) (P17676 whole entry, looked up, the tested form may be a part): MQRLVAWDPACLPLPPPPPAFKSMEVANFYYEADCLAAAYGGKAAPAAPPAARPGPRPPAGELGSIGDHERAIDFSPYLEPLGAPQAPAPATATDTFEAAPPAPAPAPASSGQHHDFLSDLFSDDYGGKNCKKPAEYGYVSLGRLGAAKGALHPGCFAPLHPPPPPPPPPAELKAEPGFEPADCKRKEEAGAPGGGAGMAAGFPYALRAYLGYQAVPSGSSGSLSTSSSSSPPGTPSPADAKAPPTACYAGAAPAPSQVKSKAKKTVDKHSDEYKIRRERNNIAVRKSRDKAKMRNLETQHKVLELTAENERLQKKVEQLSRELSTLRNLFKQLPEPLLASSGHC
Method in brief: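 Endogenous C/EBPb-driven reporter transcripts measured in transfected human HepG2 cells at 24 h via RT-PCR and capillary electrophoresis of labelled fragments. Activity fitted in both directions relative to DMSO baseline.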

Measured: AC50

O=C(O)C(F)(F)OC(F)(F)C(F)(F)OC(F)(F)F
not listed: [9]
inactive: all other assays above

CC(C)Nc1ccc(Nc2ccccc2)cc1
active: [3] 32.4 µM | [5] 60 µM
not listed: [2]
inactive: all other assays above

COP(N)(=S)OC
not listed: [2]
inactive: all other assays above

COC(N)=O
not listed: [2] | [9]
inactive: all other assays above

O=P(OCC(Br)CBr)(OCC(Br)CBr)OCC(Br)CBr (centres undefined)
active: [3] 8.35 µM | [4] 19.5 µM | [5] 53.9 µM | [6] 40.1 µM | [7] 20.6 µM
inactive: [1] | [9] | [8]

Oc1ccccc1Br
not listed: [9]
inactive: all other assays above

O=C(O)C(F)(OC(F)(F)C(F)(F)C(F)(F)F)C(F)(F)F (centres undefined)
not listed: [2]
inactive: all other assays above

CCCCOCCOP(=O)(OCCOCCCC)OCCOCCCC
not listed: [2] | [4]
inactive: all other assays above

Cn1[nH]nnc1=S
not listed: [9]
inactive: all other assays above

CCCCC(CC)COP(=O)(Oc1ccccc1)Oc1ccccc1 (centres undefined)
inactive: [1] | [6] | [8]
active: [3] 26.1 µM | [4] 17.8 µM | [5] 29.5 µM | [7] 21.4 µM

CC1=C(C(=O)Nc2ccccc2)S(=O)(=O)CCO1
inactive: [1] | [4] | [8]
active: [3] 44.3 µM | [5] 66.8 µM | [6] 18.1 µM | [7] 6.73 µM

CC(=O)c1ccc(-c2ccccc2)cc1
active: [4] 56.5 µM
not listed: [9]
inactive: all other assays above

OCC(F)(F)OC(F)(F)C(F)(F)OC(F)(F)CO
not listed: [2]
inactive: all other assays above

CCN(CC)C1CCCCC1
not listed: [2]
inactive: all other assays above

C=CC(=O)OCC(CC)(COC(=O)C=C)COC(=O)C=C
inactive: [1] | [6] | [7] | [8]
active: [3] 16.8 µM | [4] 35.9 µM | [5] 113 µM

CCCCOCC1CO1 (centres undefined)
not listed: [9]
inactive: all other assays above

CC(Cl)CN(C)C (centres undefined)
not listed: [2] | [9]
inactive: all other assays above

O=C(CBr)OCc1ccccc1
not listed: [9]
inactive: all other assays above

O=S1(=O)OCC2C(CO1)C1(Cl)C(Cl)=C(Cl)C2(Cl)C1(Cl)Cl (centres undefined)
active: [1] 171 µM | [3] 8.33 µM | [4] 2.9 µM | [8] 171 µM
inactive: [2] | [5] | [6] | [7]

c1ccc2c(c1)sc1ccccc12
not listed: [9]
inactive: all other assays above

C=CC(=O)OCC(F)(F)C(F)F
active: [3] 67 µM
not listed: [2]
inactive: all other assays above

Nc1ccc([N+](=O)[O-])cc1Cl
not listed: [2]
inactive: all other assays above

O=c1[nH]c2ccccc2c(=O)o1
active: [4] 89.5 µM
not listed: [2]
inactive: all other assays above

Cc1cc(C)c(C(=O)P(=O)(c2ccccc2)c2ccccc2)c(C)c1
active: [3] 11.5 µM | [6] 59.3 µM
not listed: [9]
inactive: all other assays above

CC1(C)CN=C(NN=C(/C=C/c2ccc(C(F)(F)F)cc2)/C=C/c2ccc(C(F)(F)F)cc2)NC1
active: [1] 8.42 µM | [9] 3.09 µM | [3] 8.29 µM | [7] 16.7 µM
not listed: [2]
inactive: all other assays above
